ATXN viability – Viability Counterscreen for Primary qHTS for Inhibitors of ATXN expression; S2 cells (HEK-293 line with an ATXN2-luciferase reporter) viability, CellTiter-Fluor protease fluorescence, 24 h; 400,000 compounds, 0.49% hits; Potency, µM (doses to about 56.7 µM), actives largely listed as cytotoxic; also: nearly all actives have a fitted effect of over 40% in size
KB-V1 MDR tox – qHTS assay for MDR1-selective chemotherapeutics: Primary screen using the drug-selected MDR subline cells KB-V1 | 400,000 compounds, 3.4% hits | KB-V1 MDR cells viability, CellTiter-Glo, 72 h | Potency, µM (top dose mostly 46.1 µM), hits mostly cytotoxic; also: % is scaled to controls: 0 for no effect and ±100 for the full control effect; nearly all actives have a fitted effect of over 60% in size
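Cells of the MDR subline KB-V1 are plated, dosed with compound at multiple concentrations, and incubated 72 h at 37 degrees C; CellTiter-Glo is then added and luminescence read after 10 min.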
ATXN2 expr inh – Primary qHTS for Inhibitors of ATXN expression; 360,000 compounds, 0.72% hits; Potency, µM (doses to about 57 µM), for the others: at the top dose activity change, negative = inhibition, most hits filed as inhibitors; HEK-293 ATXN2-luciferase reporter, luminescence, 24 h; also: % is scaled to controls: 0 for no effect and ±100 for the full control effect; nearly all actives have a fitted effect of over 55% in size
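ATXN2-luciferase reporter cells (luciferase flanked by upstream and downstream ATXN2 gene portions) were treated 24 h at 37 °C with compounds at up to 57 uM. SteadyGlo luminescence gave expression; GF-AFC fluorescence gave viability.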
KB-3-1 tox – qHTS assay for MDR1-selective chemotherapeutics: Primary screen using the parental adenocarcinoma cell KB-3-1; KB-3-1 viability, CellTiter-Glo ATP luminescence, 72 h; Potency, µM (titrated, usually from 46.1 µM), most hits filed as cytotoxic; AID 1347075, 2019; 400,000 compounds, 1.4% hits; also: % is scaled to controls: 0 for no effect and ±100 for the full control effect; nearly all actives have a fitted effect of over 60% in size
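KB-3-1 parental drug-naive adenocarcinoma cells in DMEM/10% FBS, incubated 72 h at 37 C with pin-transferred compounds across a concentration series. Viability by CellTiter-Glo luminescence; concentration-response curves fitted after normalization.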
HT1080 IDH1KD tx – qHTS for induction of synthetic lethality in tumor cells producing 2HG: qHTS for the HT-1080-IDH1KD cell line. HT-1080 IDH1 knockdown viability, ATP luminescence, 48 h. Potency, µM (top dose mostly 46.1 µM), for inactives: at the top dose activity, negative = toxicity, usual class: cytotoxic. 360,000 compounds, 2% hits. AID 686971, 2013;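 also: 0% = DMSO wells and -100% = cell-free medium wells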
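Assay cells: HT-1080 with IDH1 knockdown, 750 per well, RPMI/5% FBS. Exposure: 48 h at 37 °C following 2 h pre-incubation. Read: CellTiter-Glo luminescence; fitted concentration-response, curve class assigned.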
HT1080NT lethal – qHTS for induction of synthetic lethality in tumor cells producing 2HG: qHTS for the HT-1080-NT fibrosarcoma cell line; HT-1080-NT fibrosarcoma viability, CellTiter-Glo ATP luminescence, 48 h; Potency, µM (top dose mostly 46.1 µM), without a hit: at the highest dose activity, negative = less viability, usual class: cytotoxic; 360,000 compounds, 1.6% hits;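 also: NT is the 2HG producing partner of a matched IDH1 knockdown line; 0% = DMSO-treated cells and -100% = media-only wells without cells; nearly all actives have a fitted effect of over 55% in size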
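Fibrosarcoma NT cells, 750 per well in 5% FBS RPMI, were exposed to compound for 48 hours. Viability: CellTiter-Glo luminescence.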
Numbers without * were called inactive; i = inactive; ? = inconclusive; . = no result given; [ ] = another dose, or the depositor's remark. Sampled rows, rich in hits. Any-hit rate of the full collection: about 6.2%. Calls follow the shape of the dose curve; as a rule, active = well fitted curve in the direction sought with a large enough effect; inconclusive = small, poorly fitted or top-dose-only effect, or another doubt; inactive = no such curve, though single readings can be large; an effect the other way counts as inactive or inconclusive. Potency is read from the fitted curve at half-maximal effect.

SMILES	ATXN viability	KB-V1 MDR tox	ATXN2 expr inh	KB-3-1 tox	HT1080 IDH1KD tx	HT1080NT lethal
CN(C)CC1CCC/C(=C\c2ccc(OC(=O)/C=C/c3ccc(Cl)c(Cl)c3)cc2)C1=O (stereo unspecified)	?	?	-12%	?	-2%	2%
N#CC1=C(N)C(C#N)(C#N)[C@H](c2c(F)cccc2F)[C@H]2CC3(CC=C12)OCCO3	?	?	?	6.5µM*	10µM*	?
O=C(Nc1cc(C(=O)N2CCN(c3ccccc3)CC2)ccc1Cl)c1cccs1	i	8.2µM*	-4%	i	-8%	-3%
Cc1ccc(O)c(NC(=S)NC(=O)/C=C/c2ccccc2)c1	i	?	.	i	6%	6%
CN(C)c1cc(-c2ccccc2)nc(-c2ccccc2)n1	i	i	1%	i	15%	10%
CCC(c1nnnn1-c1c(C)cccc1C)N1CCN(C/C=C/c2ccccc2)CC1 (stereo unspecified)	?	?	-33%	?	?	18µM*
Cc1ncc2c(c1CNC(=O)c1cncs1)CCN(C(=O)c1csc(-c3cccs3)n1)C2	i	.	.	.	.	.
Cc1c(C(=O)NCc2ccccn2)sc2nc(-c3ccc(F)cc3)cn12	.	i	.	?	?	-4%
O=c1[nH]c(Nc2nc3ccccc3o2)nc2c1CCCC2	?	?	?	i	4µM*	2.2µM*
CC1Oc2ccccc2N(CC(=O)N2CCc3ccccc32)C1=O (stereo unspecified)	i	15µM*	-2%	i	-3%	-3%
CCCc1cc(=O)[nH]c(SCC(=O)Nc2cc(S(=O)(=O)N3CCOCC3)ccc2Cl)n1	i	i	2%	i	?	?
CCn1c(C)nc2cc(C(=O)N/N=C(\C)c3ccc(OC)cc3O)ccc21	i	?	?	i	15µM*	?
CC(C(=O)N1CCCC1)N(c1ccc(Cl)cc1)S(C)(=O)=O (stereo unspecified)	i	i	.	i	-2%	-4%
CCOc1ccccc1NC(=O)C(Cc1ccccc1)NS(=O)(=O)c1ccc2c(c1)oc(=O)n2C (stereo unspecified)	i	i	5%	i	.	.
Cn1c(Cc2ccccc2)nnc1SCC(=O)N1CCCCC1	i	i	-21%	i	9%	-2%
CCc1ccc(-c2cc(C)no2)cc1S(=O)(=O)Nc1ccc(Cl)cc1	.	16µM*	.	?	.	.
O=C(Cc1ccc(Oc2ccccc2)cc1)NO	.	i	.	i	.	.
C[C@H](CO)N1C[C@H](C)[C@@H](CN(C)CC2CCOCC2)Oc2cc(C#Cc3ccccc3F)ccc2S1(=O)=O	i	?	?	i	-20%	-19%
O=C(Nc1cccc(/C=C/c2ccccn2)c1)c1ccc(-n2cncn2)c([N+](=O)[O-])c1	18µM*	?	?	?	-26%	-14%
Clc1ccc(CSc2nc3ccncc3[nH]2)cc1	i	i	-12%	?	?	-22%
COC(=O)C1CCN(Cc2ccc3c(c2)CN(C(=O)C(C)N2CCOCC2)CCO3)CC1 (stereo unspecified)	i	.	.	.	.	.
COc1ccc(NC(=O)CCC(=O)c2cccs2)cc1S(=O)(=O)Nc1ccc(Cl)cc1	?	7.3µM*	-37%	?	0.82µM*	-5%
CCC1=NN(C(=O)c2cccc(Br)c2)C(O)(c2ccc(Br)cc2)C1 (stereo unspecified)	?	?	?	?	18µM*	?
COc1cc(/C=C/[N+](=O)[O-])ccc1OCc1cccc(C(=O)O)c1	?	i	28µM*	i	?	?
C=CCn1c(SCC(=O)c2[nH]c(C)c(C(=O)OC)c2C)nc2scc(-c3ccc(OC)c(OC)c3)c2c1=O	?	6.5µM*	?	4.1µM*	7%	1%
SMILES	ATXN viability	KB-V1 MDR tox	ATXN2 expr inh	KB-3-1 tox	HT1080 IDH1KD tx	HT1080NT lethal
O=C(NCc1ccco1)c1ccc(OC2CCN(Cc3ccccn3)CC2)cc1	i	i	.	i	-2%	4%
O=C(CSc1nc2ccccc2s1)Nc1cc(S(=O)(=O)N2CCOCC2)ccc1Cl	i	18µM*	-1%	i	8%	2%
Cc1ccc(S(=O)(=O)Nc2ccccc2N2CCOCC2)cc1	i	?	-19%	13µM*	18µM*	21µM*
O=C1O[C@@H]2[C@@H](O)[C@H](O)O[C@@H]2[C@H]1O	i	.	.	.	.	.
Cc1ccc(NC(=O)c2c(C(F)(F)F)nn(C)c2SCc2ccc(Cl)cc2)cc1C	i	8.2µM*	-19%	?	?	?
O=C(CN1C2=NCCCN2c2ccccc21)c1ccc(Br)s1	i	10µM*	?	?	-28%	?
COc1cccc(-c2nn(-c3ccc(C)cc3)cc2C(=O)NCC(c2cccs2)N2CCOCC2)c1 (stereo unspecified)	i	i	0%	i	-9%	-6%
Cc1ccc(C(=O)NC2(C(F)(F)F)N=C(c3ccccc3)N(Cc3ccccc3)C2=O)cc1 (stereo unspecified)	i	i	-8%	i	.	.
Cc1ccc2nc(SCc3ccc([N+](=O)[O-])cc3)[nH]c2c1	i	16µM*	?	?	?	?
CCOc1cc(CNc2ccc3c(c2)OCCO3)cc(Br)c1OCC	i	2.6µM*	2%	5.2µM*	2.3µM*	1.8µM*
COc1ccc(-c2cc(-c3ccccc3)c(C#N)c(S(C)(=O)=O)n2)cc1	?	i	?	?	6%	5%
O=C(COc1ccccc1)N(CCc1ccccc1)c1nc(-c2ccc(F)cc2)cs1	?	15µM*	-2%	i	21%	19%
Cc1cccc(/C(N)=N/OC(=O)c2ccoc2C)c1	i	?	25%	?	16µM*	?
CCCCOC(=O)C1=C(C)Nc2ncnn2C1c1ccc(OC)c(OC)c1 (stereo unspecified)	i	i	-2%	i	2%	3%
O=C1c2ccccc2OC2(C=Cc3ccccc3O2)N1Cc1ccccc1 (stereo unspecified)	i	4.1µM*	-26%	?	18µM*	?
CCOC(=O)c1ccccc1NC(=O)Cn1c(=O)n(Cc2nc(-c3ccccc3)no2)c(=O)c2ccccc21	i	i	4%	i	.	.
O=C(NC(=S)NNC(=O)c1cccs1)c1ccccc1	i	i	-31%	?	?	?
Cn1c(=O)c2cc(NC(=O)CCc3ccccc3)ccc2n1-c1ccccc1F	?	i	10%	?	7.3µM*	?
